Drawing on PubChem BioAssay (NCATS), this text covers Potency, activity change, negative = inhibition and max response for 16 compounds.

Experiment [1] concerns the target Cytochrome P450 3A4 (Homo sapiens) (UniProt P08684). The experiment can be described thus: qHTS Assay for Inhibitors and Substrates of Cytochrome P450 3A4 (AID 884). Further: on the % scale 0 is the no-effect control and ±100 the full control effect; nearly all actives have a fitted effect of over 50% in size. An outline of the steps: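 20 nM human CYP3A4 with 25 uM Luciferin-PPXE (at KM) in 200 mM KPO4, preincubated 10 min with compound; NADPH regeneration started a 60 min RT reaction. Luciferin detected by luminescence, normalized to 57 uM ketoconazole as full inhibition.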
A general note: In qHTS, concentration-response curves come from the screen itself.

The nature of experiment [2]: Confirmation and Secondary Assay for Modulators of Hemoglobin Beta Chain Splicing at IVS2 654 locus (AID 910).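 Further: HeLa cells stably carrying EGFP split by mutant beta-globin IVS2-654 intron; % of control where 0% means no effect.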 An outline of the steps:
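HeLa cells stably expressing EGFP interrupted by β-globin IVS2-654 intron, seeded overnight in Opti-MEM/2% FCS, then treated 2 days at 37 °C. Restored splicing read as total peak GFP intensity per well by laser scanning cytometry (488 nm excitation, 500–520 nm emission); 500 nM antisense PNA as control.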

Experiment [3] can be described thus: Confirmation and Secondary Assay for Modulators of Hemoglobin Beta Chain Splicing at IVS2 705 locus (AID 930).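 Further: HeLa cells stably expressing the EGFP-705 splicing reporter; % of control where 0% means no effect.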 An outline of the steps: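 Assay measures total GFP intensity per well in HeLa EGFP-705 cells after 2 days with compound; mis-splicing normally truncates EGFP, so fluorescence indicates corrected splicing.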
Experiment [4] in a line: qHTS Assay for Lipid Storage Modulators (AID 1519; calls by dose curve; on activity change, negative = inhibition: on the % scale 0 is the no-effect control and ±100 the full control effect). Particulars: Drosophila S3 cells, BODIPY lipid droplet/cell ratio, laser cytometry, cells loaded with oleic acid; for activity change, negative = inhibition: at 57.5 µM (top of the series). Summed up:
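Cells seeded at 5,000 per well were treated with compounds over a concentration series and loaded with oleic acid (400 uM, as added). Lipid droplet fluorescence (488 nm excitation, 500-530 nm channel) was read by laser-scanning cytometry and normalized to 20 uM Triacsin C.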

The target in experiment [5] is Ubiquitin carboxyl-terminal hydrolase 1 (Homo sapiens) (UniProt O94782). The experiment can be described thus: Inhibitors of USP1/UAF1: Pilot qHTS (AID 504865).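 Further: rhodamine fluorescence freed from ubiquitin-rhodamine substrate followed over time; top concentration of the series differs between compounds; on the % scale 0 is the no-effect control and ±100 the full control effect; nearly all actives have a fitted effect of over 35% in size.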 An outline of the steps:
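In 50mM HEPES pH 7.8 containing 0.5mM EDTA, 1mM TCEP, 0.1 mg/ml BSA and 0.01% Tween-20, 1nM USP1/UAF1 is exposed to compound for 15 min, then Ub-Rho (150nM final) is added and fluorescence is read over time.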

Setting [6] is: measured here: cell count channel max response.
[7] abbreviates: measured here: lipid channel max response.

Results filed as inconclusive are left out. The source made the active and inactive calls. Unless noted, the call rests on the fitted dose curve; in most records, active means well fitted curve in the direction sought with a large enough effect; inconclusive means small, poorly fitted or top-dose-only effect, or another doubt; inactive means no such curve, though single readings can be large; an effect the other way counts as inactive or inconclusive.

Sequence of Ubiquitin carboxyl-terminal hydrolase 1 (Homo sapiens) (O94782 whole entry, looked up): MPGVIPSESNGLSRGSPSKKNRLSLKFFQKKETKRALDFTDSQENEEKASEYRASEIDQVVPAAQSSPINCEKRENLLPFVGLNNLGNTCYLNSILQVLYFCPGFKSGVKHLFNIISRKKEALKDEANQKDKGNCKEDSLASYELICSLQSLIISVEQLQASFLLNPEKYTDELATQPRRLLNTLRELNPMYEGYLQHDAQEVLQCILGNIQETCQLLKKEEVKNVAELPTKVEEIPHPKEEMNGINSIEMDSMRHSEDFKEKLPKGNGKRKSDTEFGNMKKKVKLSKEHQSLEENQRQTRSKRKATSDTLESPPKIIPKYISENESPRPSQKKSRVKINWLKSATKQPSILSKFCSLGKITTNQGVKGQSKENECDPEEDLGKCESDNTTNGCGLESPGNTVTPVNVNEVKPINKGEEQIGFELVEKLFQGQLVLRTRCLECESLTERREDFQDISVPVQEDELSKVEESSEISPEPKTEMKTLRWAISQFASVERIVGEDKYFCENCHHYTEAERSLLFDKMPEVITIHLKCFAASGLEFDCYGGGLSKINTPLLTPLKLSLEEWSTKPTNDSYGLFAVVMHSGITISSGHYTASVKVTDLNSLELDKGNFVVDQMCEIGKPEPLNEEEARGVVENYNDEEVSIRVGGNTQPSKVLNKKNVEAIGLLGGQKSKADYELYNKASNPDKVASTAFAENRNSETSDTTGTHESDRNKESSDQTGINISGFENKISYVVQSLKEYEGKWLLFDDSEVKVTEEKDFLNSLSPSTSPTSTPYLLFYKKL
Sequence of Cytochrome P450 3A4 (Homo sapiens) (P08684 whole entry, looked up): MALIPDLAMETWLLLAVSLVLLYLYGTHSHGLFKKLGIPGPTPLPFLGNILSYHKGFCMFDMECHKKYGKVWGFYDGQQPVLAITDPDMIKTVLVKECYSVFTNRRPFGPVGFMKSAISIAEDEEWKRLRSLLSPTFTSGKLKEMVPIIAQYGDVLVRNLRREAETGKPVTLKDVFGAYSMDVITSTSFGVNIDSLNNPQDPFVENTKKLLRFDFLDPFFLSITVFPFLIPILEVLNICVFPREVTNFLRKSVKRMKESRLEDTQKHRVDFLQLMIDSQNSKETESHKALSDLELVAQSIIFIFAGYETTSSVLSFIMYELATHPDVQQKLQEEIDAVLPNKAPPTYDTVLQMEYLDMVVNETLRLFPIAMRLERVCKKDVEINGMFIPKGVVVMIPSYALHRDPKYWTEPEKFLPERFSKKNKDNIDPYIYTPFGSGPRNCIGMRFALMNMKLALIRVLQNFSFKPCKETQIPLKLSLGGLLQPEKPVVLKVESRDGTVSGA

Regarding `O=c1[nH]c(=O)c2nc(Br)n(C3OC(CO)C(O)C3O)c2[nH]1` (configuration not stated), the Potency result in experiment [1], in experiment [2], in experiment [3] and in experiment [5] was “inactive” each time. Further, the activity change, negative = inhibition in experiment [4] is 6.72% (inactive). Further, the max response in experiment [4] (setting [6]) worked out at 5.7%; in experiment [4] (setting [7]) it was 13%.

Take `CC(=O)OCC1OC(n2cnc3c(=O)[nH]cnc32)C(OC(C)=O)C1OC(C)=O` (configuration not stated): the Potency result in experiment [1], in experiment [2], in experiment [3] and in experiment [5] was “inactive” throughout. The activity change, negative = inhibition in experiment [4] is 3.9% (inactive). In addition, the max response in experiment [4] (setting [6]) is 9.07%; in experiment [4] (setting [7]) it was 13.2%.

In the case of `Nc1nc2c(nc(Br)n2C2OC(CO)C(O)C2O)c(=O)[nH]1` (configuration not stated), the Potency result in experiment [1], in experiment [2], in experiment [3] and in experiment [5] was “inactive” each time. The activity change, negative = inhibition in experiment [4] is 2.67% (inactive). The figures for the max response in experiment [4] (setting [6]) and in experiment [4] (setting [7]) were 15.6% and 18.1%, respectively.

As for `CC1C(=O)CCC2[C@]1(C)CCC1[C@]2(C)CC[C@@]2(C)C3CC(C)(C)CC[C@]3(C)CC[C@@]12C` (some centres not stated), the Potency result in experiment [1], in experiment [2], in experiment [3] and in experiment [5] was “inactive” in each case. In experiment [4], the activity change, negative = inhibition is 2.51% (inactive). Besides, the results for the max response in experiment [4] (setting [6]) and in experiment [4] (setting [7]) were 9.14% and 14.3%, respectively.

With `COC(=O)Oc1ccccc1C(=O)O`, the Potency entry in experiment [1], in experiment [2], in experiment [3] and in experiment [5] was “inactive” in each case. Also, the activity change, negative = inhibition in experiment [4] was 5.3% (inactive). Further, the max response is 15.1% in experiment [4] (setting [6]) and 21.1% in experiment [4] (setting [7]).

For the compound `CC(=O)OC1CCC2(O)CC1(C)CCC1C2CC1(C)C` (configuration not stated), the Potency result in experiment [1], in experiment [2], in experiment [3] and in experiment [5] was “inactive” in each case. Further, the activity change, negative = inhibition in experiment [4] was 0.291% (inactive). In addition, the max response in experiment [4] (setting [6]) came to 16.4%; in experiment [4] (setting [7]), 18.1%.

Regarding `CCC(CCC(C)C1CCC2C3CCC4CC(O)CC[C@@]4(C)C3CC[C@@]12C)C(C)C` (some centres not stated), the Potency entry in experiment [1], in experiment [2], in experiment [3] and in experiment [5] was “inactive” in each case. Moreover, in experiment [4], the activity change, negative = inhibition is 7.69% (inactive). Besides, the max response in experiment [4] (setting [6]) was found to be 1.31%; in experiment [4] (setting [7]), 10.4%.

With `CCN1CCN(C(=O)NC(C(=O)NC2C(=O)N3C2SC(C)(C)C3C(=O)O)c2ccccc2)C(=O)C1=O` (configuration not stated), the Potency entry in experiment [1], in experiment [2], in experiment [3] and in experiment [5] was “inactive” throughout. For the same compound, the activity change, negative = inhibition in experiment [4] was 7.43% (inactive). Also, the max response in experiment [4] (setting [6]) was -3.83%; in experiment [4] (setting [7]), 0.752%.

On to `OCC(O)C(O)[C@H](O[C@H]1OC(CO)C(O)C(O)C1O)[C@H](O)CO` (some centres not stated), for which the Potency result in experiment [1], in experiment [2], in experiment [3] and in experiment [5] was “inactive” each time. In addition, in experiment [4], the activity change, negative = inhibition was 3.91% (inactive). For the same compound, the results for the max response in experiment [4] (setting [6]) and in experiment [4] (setting [7]) were 11.8% and 16%, respectively.

For the compound `O=C/C=C/c1ccc(O)cc1`, the Potency entry in experiment [1], in experiment [2], in experiment [3] and in experiment [5] was “inactive” in each case. For the same compound, the activity change, negative = inhibition in experiment [4] is 4.82% (inactive). The max response in experiment [4] (setting [6]) amounted to 10.7%; in experiment [4] (setting [7]), 16.6%.

In the case of `CC1CCC2(OC1)OC1CC3C4CCC5CC(O)CCC5(C)C4=CCC3(C)C1C2C` (configuration not stated), the Potency result in experiment [1], in experiment [2], in experiment [3] and in experiment [5] was “inactive” throughout. The activity change, negative = inhibition in experiment [4] is -0.725% (inactive). The max response in experiment [4] (setting [6]) was found to be 2.89%; in experiment [4] (setting [7]), 3.25%.

Regarding `Nc1nc2[nH]c(=O)[nH]c2c(=O)[nH]1`, the Potency entry in experiment [1], in experiment [2], in experiment [3] and in experiment [5] was “inactive” in each case. Moreover, in experiment [4], the activity change, negative = inhibition is -0.21% (inactive). In addition, the results for the max response in experiment [4] (setting [6]) and in experiment [4] (setting [7]) were 10.7% and 11.7%, respectively.

With `Nc1nc2c(c(=O)[nH]1)N(C=O)C(CNc1ccc(C(=O)NC(CCC(=O)O)C(=O)O)cc1)CN2` (configuration not stated), the Potency entry in experiment [1], in experiment [2], in experiment [3] and in experiment [5] was “inactive” each time. Besides, the activity change, negative = inhibition in experiment [4] was 6.17% (inactive). The max response was determined as 17.6% in experiment [4] (setting [6]) and 27.2% in experiment [4] (setting [7]).

Consider `NC(=O)c1ccc[n+]([C@@H]2OC(COP(=O)([O-])OP(=O)(O)OCC3OC(n4cnc5c(N)ncnc54)C(OP(=O)(O)O)C3O)C(O)C2O)c1` (some centres not stated), for which the Potency result in experiment [1], in experiment [2], in experiment [3] and in experiment [5] was “inactive” throughout. Besides, the activity change, negative = inhibition in experiment [4] is 5.09% (inactive). The max response amounted to 9.14% in experiment [4] (setting [6]) and 18.1% in experiment [4] (setting [7]).

As to `CC1CC[C@]2(CO)CC[C@]3(C)C(=CCC4[C@@]5(C)CCC(O)C(C)(C)C5CC[C@@]43C)C2C1C` (some centres not stated), the Potency entry in experiment [1], in experiment [2], in experiment [3] and in experiment [5] was “inactive” in each case. Moreover, the activity change, negative = inhibition in experiment [4] was 6.23% (inactive). The max response in experiment [4] (setting [6]) was determined as 4.46%; in experiment [4] (setting [7]), 20%.

Turning to `CC(C)CCCC(C)C1CCC2C3CC[C@H]4CC(=O)CC[C@@]4(C)C3CC[C@@]12C` (some centres not stated), the Potency entry in experiment [1], in experiment [2], in experiment [3] and in experiment [5] was “inactive” each time. In addition, the activity change, negative = inhibition in experiment [4] is 1.96% (inactive). The max response in experiment [4] (setting [6]) worked out at 8.57%; in experiment [4] (setting [7]), 10.7%.
